Pf apPOL inh = Pf-apPOL DNA polymerase inhibition. Recombinant Pf-apPOL, molecular beacon fluorescence, 1.5 h. inhibition, % at 10 µM. AID 1794808. 210,000 compounds, 0.25% hits
mHTT-CaM PPI inh = inhibitors of human mutant huntingtin-calmodulin interaction. P42858. AlphaScreen His-mHTT/GST-CaM binding, luminescence. inhibition, % at 15 µM. 190,000 compounds, 3.6% hits;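 further: 0% = both proteins with DMSO and 100% = one protein alone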
* marks the source's active call; other numbers are inactive results; i = inactive; nt = not tested or not shown. Sampled rows, rich in hits. Any-hit rate of the full collection: about 3.5%. No stated cut-off is given here; in the data, active means inhibition above about 50%; inactive means the rest.

SMILES | Pf apPOL inh | mHTT-CaM PPI inh
O=C(Nc1nnc(-c2ccsc2)o1)c1ccccn1 | -181 | 100*
COc1ccc(C(CCN2CCCC(C)C2)c2c(O)cc(OC)cc2OC)cc1 (stereo not drawn) | -1 | 15
Cc1ccc2c(c1)/C(=c1\sc3nc4ccccc4n3c1=O)C(=O)N2 | 55* | 0
O=S1(=O)N=C(Nc2ccccc2O)c2ccccc21 | -5 | 0
OC(COC12CC3CC(CC(C3)C1)C2)CN1CCN(c2ccccc2)CC1 (stereo not drawn) | 6 | 12
OC(COC12CC3CC(CC(C3)C1)C2)CN1CCN(c2ccccc2F)CC1 (stereo not drawn) | -10 | 10
Cc1ccnc(Nc2nc(CC(=O)NCc3ccco3)cs2)c1 | 16 | 68*
N#CCC[C@@H]1CC[C@]2(CCCN(C(=O)c3ccccc3)C2)O1 | -10 | -12
COc1ccc(CN2COc3ccc4c(c3C2)OC(=Cc2cccnc2)C4=O)cc1OC | -4 | 19
COc1cc(C2CC(=O)Oc3cc(O)ccc32)cc(OC)c1OC (stereo not drawn) | -5 | 3
Cc1oc(C2CCN(C(=O)c3ccc(C(F)(F)F)cc3)CC2)nc1C(=O)N1CCCC1 | -3 | 51*
Cc1ccc(S(=O)(=O)N(/C=C2\Sc3ccccc3C2=O)c2ccc([N+](=O)[O-])cc2)cc1 | -2 | 60*
N#CC1=C(N)OC2=C(C(=O)CCC2)C1c1cc([N+](=O)[O-])cs1 (stereo not drawn) | -9 | 1
CCOc1ccc(NC(=O)C(c2ccccc2)c2ccccc2)c([N+](=O)[O-])c1 | -8 | 50*
c1ccc(-c2cccc(-c3ccccn3)n2)nc1 | nt | 100*
Cc1ccc2nc(/C(C#N)=C/c3ccc(N4CCOCC4)cc3)[nH]c2c1 | -3 | 1
O=C(CSc1cn(Cc2ccc(F)cc2)c2ccccc12)N1CCCCC1 | 3 | 31
CCCCC/C=C/C(=O)NC1CC1 | nt | -2
O=C1/C(=C/N(C(=O)c2ccco2)c2ccc([N+](=O)[O-])cc2)Sc2ccccc21 | 32 | 19
CC12C(=O)N(c3ccc(Oc4ccc(Cl)cc4)cc3)C(=O)C1C1C=CC2C1 (stereo not drawn) | -6 | -4
O=S(=O)(c1ccc(Br)s1)N1CCc2nc(-c3ccccc3)sc2C1 | 0 | -2
S=c1[nH]nc(-c2ccncc2)n1N=Cc1cccnc1 | -7 | nt
O=C(NCc1nnc2n1CCCC2)c1ccc2ccccc2n1 | -16 | -8
COC(=O)C1CN(CCc2ccccc2)CCS(=O)(=O)N1Cc1ccc(OC)cc1 (stereo not drawn) | -2 | 7
CC1CCN(c2ccc(N3CCC(C(=O)N4CCN(c5ccccc5)CC4)CC3)nn2)CC1 | 4 | 6
SMILES | Pf apPOL inh | mHTT-CaM PPI inh
O=C(Cc1ccc(F)cc1)NCC1CN(c2ccc(F)cc2)C(=O)O1 (stereo not drawn) | -3 | -8
CCc1csc(C2CCCN(C(=O)NC(C)(C)C)C2)n1 (stereo not drawn) | -1 | 1
O=C(CN1C(=O)c2ccccc2S1(=O)=O)N1CCCCCC1 | 51* | 2
N/C(=N\OS(=O)(=O)c1ccccc1)c1ccccn1 | 1 | i
Brc1ccc2[nH]c3c(c2c1)CCCC3NCc1ccccc1 (stereo not drawn) | -1 | 100*
CCN(CC)c1ccc2cc(C(N)=O)c(=Nc3cccc(C(N)=O)c3)oc2c1 | 2 | -3
COc1cc2c(cc1OC)C(COc1cccc(C(F)(F)F)c1)N(C(=O)C(C)C)CC2 (stereo not drawn) | -1 | 96*
Cc1ccccc1N1CCN(Cc2nc(C(=O)N3CCN(C)CC3)cs2)CC1 | -4 | 8
COc1cc(C2N(c3ccc(Cl)cc3)C(=O)C3CCCN32)cc(OC)c1OC (stereo not drawn) | -6 | 40
CC(C)c1nc2c(c(=O)n1CC(=O)Nc1cccc(F)c1)CCN(Cc1ccccc1)C2 | -4 | 84*
Cc1c(C)n(CC(O)CNc2ccc(Cl)cc2)c2ccccc12 (stereo not drawn) | 2 | 100*
COc1ccc(C)cc1NC(=O)CCC1CCN(c2cc(NC3CC3)ncn2)CC1 | -3 | 39
CCN(CC)c1cc2c(c3c1ccn3C)C1CCC2C1 (stereo not drawn) | -1 | 41
O=[N+]([O-])c1cccc(/C=C/c2ccccn2)c1 | 67* | -2
Cc1cccc(CNC(=O)c2nn(C)c3c2CN(C(=O)c2ccco2)CC3)c1 | 2 | 72*
COC(=O)C12CC3CC(CC(NC(=O)c4ccc(Cn5ccnc5)cc4)(C3)C1)C2 | -1 | 0
O=C(CN(C1CCCCC1)S(=O)(=O)c1ccc(Br)cc1)NC1CC1 | -7 | 1
O=C(O)c1ccccc1C(=O)c1ccc(N2CCCCC2)c([N+](=O)[O-])c1 | -10 | 3
CSc1cccc(NC(=O)N2CCN(C)c3ccccc32)c1 | -4 | 80*
CCc1onc(C)c1C1CCCN1C(=O)c1ccnn1CC (stereo not drawn) | 2 | -5
Cc1ccc(-n2[nH]c(=O)c(C=c3c(C)c(C#N)c4nc5ccccc5n4c3=O)c2O)cc1Cl | 3 | 51*
NCCSc1nc2ccccc2s1 | 7 | 10
Cc1ccc(/C=C2\SC(N3CC(C)OC(C)C3)=NC2=O)o1 (stereo not drawn) | -1 | 3
CCC(=O)Nc1nc2ccccc2n1Cc1ccc(Cl)cc1 | -7 | 72*
CSc1ccccc1NC(=O)C(=O)NCC1CCN(C(=O)c2ccccc2F)CC1 | -8 | 1
SMILES | Pf apPOL inh | mHTT-CaM PPI inh
Cc1ccc(-c2ncc3c(=O)n(Cc4cccc(F)c4)c(=O)n(C)c3n2)cc1 | 1 | -9
COCCCNC(=O)c1cnc(N2CCN(c3ncccn3)CC2)c2ccccc12 | -3 | 7
CCc1cc2c(=O)c(-c3nc4ccccc4n3C)c(C(C)(C)C)oc2cc1O | 3 | -6
Cc1nc2sccn2c1-c1csc(Nc2cccc(O)c2)n1 | -3 | 73*
CCN(Cc1ccccc1)S(=O)(=O)c1ccccc1Br | -3 | -61
COc1ccc(C2Nc3c(cccc3C(F)(F)F)C3C=CCC32)cc1[N+](=O)[O-] (stereo not drawn) | -9 | 38
CCNC(=O)CNC(=O)C1CC(c2ccc(Cl)cc2)=NO1 (stereo not drawn) | -7 | -2
COc1ccccc1C(=O)Nc1ccc2nc(N3CCCCC3)cc(C)c2c1 | -4 | -35
O=C(NCc1csc(C2CCCN(C(=O)c3ccc(F)cc3F)C2)n1)C1CCC1 (stereo not drawn) | -4 | 3
O=C(CCC1CCCC1)N1CCC(Nc2cccnc2)C1 (stereo not drawn) | 67* | -2
COc1ccc(C2N=C(c3ccc4c(c3)OCO4)CC(c3ccccc3O)N2)cc1 (stereo not drawn) | -5 | 18
CCOC(=O)C(=O)NC1CCc2[nH]c3ccc(C)cc3c2C1 (stereo not drawn) | 0 | 21
CCc1cccc(NC(=O)C2CC(=O)N(c3ccc4oc(C)nc4c3)C2)c1 (stereo not drawn) | -2 | 3
Cc1ccc(NC(=O)C2CC(=O)N(Cc3ccccc3)C2)cc1 (stereo not drawn) | -5 | -5
CCCCN(CCCNC(=O)CC(C(=O)N1CCc2ccccc21)n1ccnc1)c1ccccc1 (stereo not drawn) | -6 | 77*
COc1ccc(C2CN(C(=O)c3ccccc3F)CC2C(=O)N2CCCC2)cc1 (stereo not drawn) | -8 | 15
COc1cc(OC)c(OC)cc1/C=C1/CCC/C(=C\c2cc(OC)c(OC)cc2OC)C1=O | -1 | 64*
CCOc1cc(/C=C2\C(=O)ON=C2C)cc(Cl)c1OCc1ccc(C)cc1 | 4 | 71*
CCCC1c2ccc(C)n2CCN1C(=O)Nc1ccc(Cl)cc1 (stereo not drawn) | -4 | 51*

High-throughput results: PubChem BioAssay, University of Kansas High Throughput Screening Laboratory
